# The campaign covered roughly 5,500 compounds. About 2,000 (36%) were called active. Inconclusive results (about 18%) are left out. Some of the results follow. Values without a mark were called inactive. No stated cut-off is given here; in the data, active means normalized growth mostly below about 0.91 (no sharp cut-off); inconclusive means no clear call, values can overlap the other calls; inactive means mostly above about 0.92.
# Assay: chemical genetic growth profiling, strain panel (AID 1159580);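 further: tested at 20 µM; growth read once vehicle control cultures reached saturation at 30 °C; 1 = growth at the plate median or of vehicle wells; lower values mean less growth of the strain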
# Conditions: growth OD
# [1] = S. cerevisiae deletion strains, locus YAR019C, strain CDC15, hits give low values
# [2] = S. cerevisiae deletion strains, locus YBL105C, strain PKC1, hits give low values
# [3] = S. cerevisiae deletion strains, locus YBR135W, strain CKS1, hits give low values
# [4] = S. cerevisiae deletion strains, locus YBR136W, strain MEC1, hits give low values
# [5] = S. cerevisiae deletion strains, locus YBR160W, strain CDC28, hits give low values
# [6] = S. cerevisiae deletion strains, locus YDL017W, strain CDC7, hits give low values
# [7] = S. cerevisiae deletion strains, locus YDL028C, strain MPS1, hits give low values
# [8] = S. cerevisiae deletion strains, locus YDL101C, strain DUN1, hits give low values
# [9] = S. cerevisiae deletion strains, locus YDL108W, strain KIN28, hits give low values
# [10] = S. cerevisiae deletion strains, locus YDL132W, strain cdc53, hits give low values
# [11] = S. cerevisiae deletion strains, locus YDL214C, strain PRR2, hits give low values
# [12] = S. cerevisiae deletion strains, locus YDR052C, strain DBF4, hits give low values
# [13] = S. cerevisiae deletion strains, locus YDR054C, strain cdc34, hits give low values
# [14] = S. cerevisiae deletion strains, locus YDR226W, strain ADK1, hits give low values
# [15] = S. cerevisiae deletion strains, locus YDR477W, strain SNF1, hits give low values
# [16] = S. cerevisiae deletion strains, locus YER123W, strain YCK3, hits give low values
# [17] = S. cerevisiae deletion strains, locus YER133W, strain GLC7, hits give low values
# [18] = S. cerevisiae deletion strains, locus YFL009W, strain cdc4, hits give low values
# [19] = S. cerevisiae deletion strains, locus YFL029C, strain CAK1, hits give low values
# [20] = S. cerevisiae deletion strains, locus YFR003C, strain YPI1, hits give low values
# [21] = S. cerevisiae deletion strains, locus YFR019W, strain FAB1, hits give low values
# [22] = S. cerevisiae deletion strains, locus YFR028C, strain CDC14, hits give low values
# [23] = S. cerevisiae deletion strains, locus YGR040W, strain KSS1, hits give low values
# [24] = S. cerevisiae deletion strains, locus YGR052W, strain FMP48, hits give low values
# [25] = S. cerevisiae deletion strains, locus YGR092W, strain DBF2, hits give low values
# [26] = S. cerevisiae deletion strains, locus YHR030C, strain SLT2, hits give low values
# [27] = S. cerevisiae deletion strains, locus YHR079C, strain IRE1, hits give low values
# [28] = S. cerevisiae deletion strains, locus YHR082C, strain KSP1, hits give low values
# [29] = S. cerevisiae deletion strains, locus YHR205W, strain SCH9, hits give low values
# [30] = S. cerevisiae deletion strains, locus YIL147C, strain SLN1, hits give low values
# [31] = S. cerevisiae deletion strains, locus YJL095W, strain BCK1, hits give low values
# [32] = S. cerevisiae deletion strains, locus YJL128C, strain PBS2, hits give low values
# [33] = S. cerevisiae deletion strains, locus YJL157C, strain FAR1, hits give low values
# [34] = S. cerevisiae deletion strains, locus YJR016C, strain ILV3, hits give low values
# [35] = S. cerevisiae deletion strains, locus YJR066W, strain TOR1 (second series), hits give low values
# [36] = S. cerevisiae deletion strains, locus YJR066W, strain TOR1, hits give low values
# [37] = S. cerevisiae deletion strains, locus YKL048C, strain ELM1, hits give low values
# [38] = S. cerevisiae deletion strains, locus YKL067W, strain YNK1, hits give low values
# [39] = S. cerevisiae deletion strains, locus YKL101W, strain HSL1, hits give low values
# [40] = S. cerevisiae deletion strains, locus YKL193C, strain SDS22, hits give low values
# [41] = S. cerevisiae deletion strains, locus YKL203C, strain TOR2, hits give low values
# [42] = S. cerevisiae deletion strains, locus YLR113W, strain HOG1, hits give low values
# [43] = S. cerevisiae deletion strains, locus YLR133W, strain CKI1, hits give low values
# [44] = S. cerevisiae deletion strains, locus YLR403W, strain SFP1, hits give low values
# [45] = S. cerevisiae deletion strains, locus YML070W, strain DAK1, hits give low values
# [46] = S. cerevisiae deletion strains, locus YMR001C, strain CDC5, hits give low values
# [47] = S. cerevisiae deletion strains, locus YMR205C, strain PFK2 (second series), hits give low values
# [48] = S. cerevisiae deletion strains, locus YMR277W, strain FCP1, hits give low values
# [49] = S. cerevisiae deletion strains, locus YNL006W, strain LST8, hits give low values
# [50] = S. cerevisiae deletion strains, locus YNL020C, strain ARK1, hits give low values
# [51] = S. cerevisiae deletion strains, locus YNL161W, strain CBK1, hits give low values
# [52] = S. cerevisiae deletion strains, locus YNL183C, strain NPR1, hits give low values
# [53] = S. cerevisiae deletion strains, locus YNL207W, strain RIO2, hits give low values
# [54] = S. cerevisiae deletion strains, locus YNL222W, strain SSU72, hits give low values
# [55] = S. cerevisiae deletion strains, locus YNL307C, strain MCK1 (second series), hits give low values
# [56] = S. cerevisiae deletion strains, locus YOL078W, strain AVO1, hits give low values
# [57] = S. cerevisiae deletion strains, locus YOL136C, strain PFK27, hits give low values
# [58] = S. cerevisiae deletion strains, locus YOR061W, strain CKA2, hits give low values
# [59] = S. cerevisiae deletion strains, locus YOR119C, strain RIO1, hits give low values
# [60] = S. cerevisiae deletion strains, locus YOR231W, strain MKK1, hits give low values
# [61] = S. cerevisiae deletion strains, locus YOR329C, strain SCD5, hits give low values
# [62] = S. cerevisiae deletion strains, locus YPL031C, strain PHO85, hits give low values
# [63] = S. cerevisiae deletion strains, locus YPL153C, strain RAD53, hits give low values
# [64] = S. cerevisiae deletion strains, locus YPL204W, strain HRR25, hits give low values
# [65] = S. cerevisiae deletion strains, locus YPL209C, strain IPL1, hits give low values
# [66] = S. cerevisiae deletion strains, locus YPL256C, strain CLN2, hits give low values
# [67] = S. cerevisiae deletion strains, locus YPR025C, strain CCL1, hits give low values
# [68] = S. cerevisiae deletion strains, locus YPR106W, strain ISR1, hits give low values
# [69] = S. cerevisiae deletion strains, locus YPR111W, strain DBF20, hits give low values
# [70] = S. cerevisiae deletion strains, strain NNK1, hits give low values
# [71] = S. cerevisiae deletion strains, strain TSCII, hits give low values
smiles,measurement,setting,value
N#CC(C#N)=C(SCc1c(Cl)cccc1Cl)SCc1c(Cl)cccc1Cl,normalized growth,[1],0.997
same,normalized growth,[2],0.981
same,normalized growth,[3],0.992
same,normalized growth,[4],0.988
same,normalized growth,[5],0.996
same,normalized growth,[6],0.989
same,normalized growth,[7],0.993
same,normalized growth,[8],0.988
same,normalized growth,[9],0.989
same,normalized growth,[10],0.984
same,normalized growth,[11],0.996
same,normalized growth,[12],0.99
same,normalized growth,[13],0.977
same,normalized growth,[14],0.981
same,normalized growth,[15],0.993
same,normalized growth,[16],0.999
same,normalized growth,[17],0.995
same,normalized growth,[18],0.981
same,normalized growth,[19],0.986
same,normalized growth,[20],0.99
same,normalized growth,[21],0.979
same,normalized growth,[22],0.993
same,normalized growth,[23],0.993
same,normalized growth,[24],1.03
same,normalized growth,[25],0.982
same,normalized growth,[26],0.925
same,normalized growth,[27],0.93
same,normalized growth,[28],1.11
same,normalized growth,[29],0.859
same,normalized growth,[30],0.992
same,normalized growth,[31],0.969
same,normalized growth,[32],0.993
same,normalized growth,[33],0.989
same,normalized growth,[34],0.991
same,normalized growth,[35],1
same,normalized growth,[36],1.09
same,normalized growth,[37],0.954
same,normalized growth,[38],0.995
same,normalized growth,[39],0.981
same,normalized growth,[40],0.987
same,normalized growth,[41],1.08
same,normalized growth,[42],0.95
same,normalized growth,[43],0.991
same,normalized growth,[44],0.937
same,normalized growth,[45],0.998
same,normalized growth,[46],0.985
same,normalized growth,[47],0.996
same,normalized growth,[48],0.994
same,normalized growth,[49],0.997
same,normalized growth,[50],0.987
same,normalized growth,[51],0.983
same,normalized growth,[52],1.1
same,normalized growth,[53],0.987
same,normalized growth,[54],0.987
same,normalized growth,[55],0.989
same,normalized growth,[56],0.993
same,normalized growth,[57],0.988
same,normalized growth,[58],0.995
same,normalized growth,[59],1.08
same,normalized growth,[60],1.01
same,normalized growth,[61],0.986
same,normalized growth,[62],0.989
same,normalized growth,[63],1.01
same,normalized growth,[64],1
same,normalized growth,[65],0.987
same,normalized growth,[66],0.946
same,normalized growth,[67],0.996
same,normalized growth,[68],0.998
same,normalized growth,[69],0.988
same,normalized growth,[70],0.996
same,normalized growth,[71],0.993
Nc1ccccc1SCc1c(Cl)cccc1Cl,normalized growth,[1],0.949
same,normalized growth,[2],0.947
same,normalized growth,[3],0.957
same,normalized growth,[4],0.945
same,normalized growth,[5],0.953
same,normalized growth,[6],0.952
same,normalized growth,[7],0.947
same,normalized growth,[8],0.953
same,normalized growth,[9],0.954
same,normalized growth,[10],0.94
same,normalized growth,[11],0.889
same,normalized growth,[12],0.962
same,normalized growth,[13],0.943
same,normalized growth,[14],0.969
same,normalized growth,[15],0.859
same,normalized growth,[16],0.795
same,normalized growth,[17],0.821
same,normalized growth,[18],0.946
same,normalized growth,[19],0.949
same,normalized growth,[20],0.944
same,normalized growth,[21],0.841
same,normalized growth,[22],0.948
same,normalized growth,[23],0.853
same,normalized growth,[24],0.787
same,normalized growth,[25],0.775
same,normalized growth,[26],0.695 (active)
same,normalized growth,[27],0.843
same,normalized growth,[28],0.835
same,normalized growth,[29],0.68
same,normalized growth,[30],0.952
same,normalized growth,[31],0.617
same,normalized growth,[32],0.914
same,normalized growth,[33],0.885
same,normalized growth,[34],0.956
same,normalized growth,[35],0.813
same,normalized growth,[36],0.767
same,normalized growth,[37],0.939
same,normalized growth,[38],0.87
same,normalized growth,[39],0.87
same,normalized growth,[40],0.952
same,normalized growth,[41],0.907
same,normalized growth,[42],0.696 (active)
same,normalized growth,[43],0.91
same,normalized growth,[44],0.795
same,normalized growth,[45],0.831
same,normalized growth,[46],0.945
same,normalized growth,[47],0.885
same,normalized growth,[48],0.951
same,normalized growth,[49],0.959
same,normalized growth,[50],0.891
same,normalized growth,[51],0.955
same,normalized growth,[52],0.79
same,normalized growth,[53],0.948
same,normalized growth,[54],0.951
same,normalized growth,[55],0.825
same,normalized growth,[56],0.943
same,normalized growth,[57],0.853
same,normalized growth,[58],0.843
same,normalized growth,[59],0.905
same,normalized growth,[60],0.751
same,normalized growth,[61],0.95
same,normalized growth,[62],0.841
same,normalized growth,[63],0.85
same,normalized growth,[64],0.857
same,normalized growth,[65],0.949
same,normalized growth,[66],0.917
same,normalized growth,[67],0.95
same,normalized growth,[68],0.95
same,normalized growth,[69],0.935
same,normalized growth,[70],0.944
same,normalized growth,[71],0.952
Clc1cccc(Cl)c1CSC1=NCCCN1C1CCCCC1,normalized growth,"S. cerevisiae deletion strains, locus YAL013W, strain DEP1, hits give low values",0.999
same,normalized growth,"S. cerevisiae deletion strains, locus YBR229C, strain ROT2, hits give low values",1
same,normalized growth,[8],1
same,normalized growth,"S. cerevisiae deletion strains, locus YDR150W, strain NUM1, hits give low values",0.993
same,normalized growth,"S. cerevisiae deletion strains, locus YEL061C, strain CIN8, hits give low values",0.973
same,normalized growth,"S. cerevisiae deletion strains, locus YGR078C, strain PAC10, hits give low values",1
same,normalized growth,"S. cerevisiae deletion strains, locus YGR229C, strain SMI1, hits give low values",1
same,normalized growth,[26],0.967
same,normalized growth,"S. cerevisiae deletion strains, locus YHR087W, strain rtc3, hits give low values",1.01
same,normalized growth,"S. cerevisiae deletion strains, locus YJL187C, strain SWE1, hits give low values",1.01
same,normalized growth,"S. cerevisiae deletion strains, locus YJR043C, strain POL32, hits give low values",1
same,normalized growth,"S. cerevisiae deletion strains, locus YJR075W, strain HOC1, hits give low values",1.03
same,normalized growth,"S. cerevisiae deletion strains, locus YLR039C, strain RIC1, hits give low values",1
same,normalized growth,"S. cerevisiae deletion strains, locus YLR058C, strain SHM2 (second series), hits give low values",0.993
same,normalized growth,"S. cerevisiae deletion strains, locus YLR085C, strain ARP6, hits give low values",0.987
same,normalized growth,"S. cerevisiae deletion strains, locus YLR262C, strain YPT6, hits give low values",1.01
same,normalized growth,"S. cerevisiae deletion strains, locus YML094W, strain GIM5, hits give low values",0.988
same,normalized growth,"S. cerevisiae deletion strains, locus YMR219W, strain ESC1, hits give low values",0.994
same,normalized growth,"S. cerevisiae deletion strains, locus YMR263W, strain SAP30, hits give low values",1.01
same,normalized growth,"S. cerevisiae deletion strains, locus YNL153C, strain GIM3, hits give low values",0.985
same,normalized growth,"S. cerevisiae deletion strains, locus YNL298W, strain CLA4 (second series), hits give low values",0.998
same,normalized growth,"S. cerevisiae deletion strains, locus YNL322C, strain KRE1, hits give low values",1
same,normalized growth,"S. cerevisiae deletion strains, locus YNR030W, strain Alg12, hits give low values",0.975
same,normalized growth,"S. cerevisiae deletion strains, locus YOL006C, strain TOP1, hits give low values",0.986
same,normalized growth,"S. cerevisiae deletion strains, locus YPL055C, strain LGE1, hits give low values",1.05
same,normalized growth,"S. cerevisiae deletion strains, locus YPL241C, strain CIN2, hits give low values",0.992
same,normalized growth,"S. cerevisiae deletion strains, locus YPR135W, strain CTF4, hits give low values",1.09
same,normalized growth,"S. cerevisiae strains, strain wild type, hits give low values",1
